{"source": "PubChem BioAssay AID493152", "about": "(Sanford-Burnham Center for Chemical Genomics, 2011)", "biological_target": "DNA dC->dU-editing enzyme APOBEC-3G (Homo sapiens) (UniProt Q9HC16)", "sequence (Q9HC16 whole entry, looked up)": "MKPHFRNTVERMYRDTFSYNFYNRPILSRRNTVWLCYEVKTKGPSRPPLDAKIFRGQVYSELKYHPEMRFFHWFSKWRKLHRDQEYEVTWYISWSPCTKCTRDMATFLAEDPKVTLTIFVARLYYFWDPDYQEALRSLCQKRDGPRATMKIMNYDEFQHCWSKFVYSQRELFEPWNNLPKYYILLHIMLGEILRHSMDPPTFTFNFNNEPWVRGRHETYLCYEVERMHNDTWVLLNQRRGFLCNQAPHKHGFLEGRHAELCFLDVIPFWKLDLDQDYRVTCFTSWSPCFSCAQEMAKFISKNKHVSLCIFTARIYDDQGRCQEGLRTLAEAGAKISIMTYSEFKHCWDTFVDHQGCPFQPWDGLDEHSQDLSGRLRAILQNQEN", "experiment": "human A3G ssDNA deamination inhibition, hit confirmation – biochemical, fluorescence, single-stranded DNA substrate, single concentration (AID 493152)", "conditions": "recombinant A3G ssDNA deaminase, UDG/FAM-TAMRA fluorescence; at 20 µM; active compounds read high", "note": "The other results are listed elsewhere or left out. Activity calls are given as the source filed them.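 The calls were made as follows: active = inhibition reaching a set limit in any replicate at 20 µM, the limit being 80% of the first screen's; inactive = the rest.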", "data": [{"smiles": "COC(=O)N(c1ccc(OC)cc1)P1(=S)OCCC(C)O1", "note": "(stereo unspecified)", "values": [{"measurement": "inhibition", "value": "42.1% (active)"}]}]}
